WRN inhibitor: inhibitors of human WRN helicase; WRN helicase unwinding, fluorescent forked duplex, kinetic; Potency, µM (top dose mostly 114 µM), for inactives: at the top dose activity change, negative = inhibition, most hits filed as inhibitors; 0.46% of 360,000 active; AID 651768; further: on the % scale 0 is the no-effect control and ±100 the full control effect; nearly all actives have a fitted effect of over 55% in size
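Screening of the MLSMR collection measured strand separation of a quenched forked DNA duplex (100 nM) by 20 nM WRN with 2 mM ATP, all final. Compounds were preincubated with enzyme 15 min at room temperature.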
BLM helicase inh: inhibitors of human Bloom syndrome helicase BLM; P54132; recombinant BLM DNA unwinding, fluorescence dequenching; Potency, µM (top dose mostly 56.1 µM), without a hit: top-dose activity change, negative = inhibition, usual class: inhibitors; 0.2% of 350,000 active; AID 2528;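 further: plate controls were vehicle for no effect and no enzyme for full effect; nearly all actives have a fitted effect of over 35% in size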
Target sequence (P54132 whole entry, looked up): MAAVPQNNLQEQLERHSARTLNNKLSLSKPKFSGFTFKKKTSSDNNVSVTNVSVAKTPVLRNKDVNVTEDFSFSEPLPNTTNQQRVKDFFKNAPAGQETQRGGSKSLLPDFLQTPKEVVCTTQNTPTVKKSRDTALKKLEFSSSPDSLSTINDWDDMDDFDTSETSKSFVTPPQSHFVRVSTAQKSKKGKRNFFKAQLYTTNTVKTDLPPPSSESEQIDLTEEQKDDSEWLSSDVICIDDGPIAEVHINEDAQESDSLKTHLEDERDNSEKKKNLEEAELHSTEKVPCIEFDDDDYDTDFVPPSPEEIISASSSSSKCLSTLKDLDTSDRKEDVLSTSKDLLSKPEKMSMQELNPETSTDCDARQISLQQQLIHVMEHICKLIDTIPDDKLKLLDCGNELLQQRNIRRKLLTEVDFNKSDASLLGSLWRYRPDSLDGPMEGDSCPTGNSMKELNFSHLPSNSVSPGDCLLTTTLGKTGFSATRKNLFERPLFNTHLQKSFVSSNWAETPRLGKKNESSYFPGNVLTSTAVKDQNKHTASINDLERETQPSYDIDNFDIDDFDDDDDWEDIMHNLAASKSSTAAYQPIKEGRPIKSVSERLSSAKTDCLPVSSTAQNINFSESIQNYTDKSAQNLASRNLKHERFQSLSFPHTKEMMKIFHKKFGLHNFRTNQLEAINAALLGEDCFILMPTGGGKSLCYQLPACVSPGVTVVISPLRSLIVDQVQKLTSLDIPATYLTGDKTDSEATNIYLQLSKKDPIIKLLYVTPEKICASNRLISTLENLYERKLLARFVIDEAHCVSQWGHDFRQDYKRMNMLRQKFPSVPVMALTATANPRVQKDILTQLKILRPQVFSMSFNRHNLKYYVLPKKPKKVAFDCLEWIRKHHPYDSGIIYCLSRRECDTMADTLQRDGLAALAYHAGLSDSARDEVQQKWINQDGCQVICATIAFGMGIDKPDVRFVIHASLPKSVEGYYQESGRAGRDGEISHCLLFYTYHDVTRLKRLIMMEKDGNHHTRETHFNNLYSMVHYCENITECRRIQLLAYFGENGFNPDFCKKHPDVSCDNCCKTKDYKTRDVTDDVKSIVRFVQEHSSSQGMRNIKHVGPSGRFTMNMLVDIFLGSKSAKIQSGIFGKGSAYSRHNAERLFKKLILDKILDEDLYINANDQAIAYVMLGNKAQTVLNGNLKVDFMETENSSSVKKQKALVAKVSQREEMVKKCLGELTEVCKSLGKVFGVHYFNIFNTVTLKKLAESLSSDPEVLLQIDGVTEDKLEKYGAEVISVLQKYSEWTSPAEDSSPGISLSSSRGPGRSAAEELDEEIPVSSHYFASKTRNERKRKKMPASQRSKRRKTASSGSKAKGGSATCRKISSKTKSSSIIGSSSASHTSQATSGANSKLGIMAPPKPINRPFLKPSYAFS
APEX1 inh: APE1 (human) endonuclease inhibition. P27695. recombinant APE1, TAMRA/BHQ-2 abasic DNA cleavage fluorescence. Potency, µM (doses to about 65.8 µM), for inactives: at the top dose activity change, negative = inhibition, actives largely listed as inhibitors. 0.35% of 350,000 active. AID 2517;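 further: plate controls were vehicle for no effect and reference inhibitor for full effect; nearly all actives have a fitted effect of over 55% in size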
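Endonuclease cleavage of a quenched abasic-site DNA duplex (50 nM) by APE1 (0.75 nM) was tracked by TAMRA dequenching. Compounds were preincubated with enzyme 15 min at room temperature; data normalized to buffer-only and DMSO wells plus NSC13755 control.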
FEN1 inh-1: blocks human flap endonuclease 1 | 0.35% of 390,000 active | Recombinant FEN1 flap cleavage, fluorescence, 15 min | Potency, µM (titrated, usually from 114 µM), for the others: at the highest dose activity change, negative = inhibition, actives largely listed as inhibitors; further: on the % scale 0 is the no-effect control and ±100 the full control effect; nearly all actives have a fitted effect of over 65% in size
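Read-out was taken twice, immediately and after 15 min, following addition of 50 nM substrate to 10 nM FEN1 that had sat with test compound for 15 min at room temperature. Curves came from a four-parameter Hill model.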
RECQ1 inh: blocks DNA unwinding by human RECQ1 | P46063 | RECQ1 DNA unwinding, red fluorescence kinetic read | Potency, µM (doses to about 57.3 µM), for inactives: at the highest dose activity, negative = inhibition, actives largely listed as inhibitors | 0.54% of 240,000 active;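 further: plate controls were vehicle for no effect and no enzyme for full effect; nearly all actives have a fitted effect of over 30% in size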
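RECQ1T1 50 nM; forked duplex (20 bp + 30-nt ss tails) 200 nM, ATP 2 mM final; pH 8.0, 2 mM MgCl2, 2.5 ug/ml poly(dI-dC); 15 min compound preincubation; discontinuous kinetic read over 2 h at RT.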
FEN1 inh-2: confirmation of human FEN1 inhibitors; shares compounds with FEN1 inh-1; FEN1 flap cleavage, TAMRA/BHQ2 fluorogenic DNA substrate; Potency, µM, most hits filed as inhibitors; 79% of 880 active; further: nearly all actives have a fitted effect of over 60% in size
* hit, by the source's call; i = inactive; ? = inconclusive; / = no result given; [ ] = dose if it differs, or a comment. Shown are actives, neighbours in structure and some others; about 0.87% of the full set was active somewhere. The call rests on the fitted dose curve; in most records, active means well fitted curve in the direction sought with a large enough effect; inconclusive means small, poorly fitted or top-dose-only effect, or another doubt; inactive means no such curve, though single readings can be large; an effect the other way counts as inactive or inconclusive. Potency means the concentration at half of the fitted maximal effect.

SMILES | WRN inhibitor | BLM helicase inh | APEX1 inh | FEN1 inh-1 | RECQ1 inh | FEN1 inh-2
Cc1ccc2nc(N=C(N)N)nc(C)c2c1 | 40.7% | 102.9% | ? | 50.1µM* | 11.5% | 33.8*
Cn1c(=O)c(C(=O)Nc2ncccc2O)c(O)c2ccccc21 | -6.6%[57.1 µM] | -3.2% | 8.8% | 50.1µM* | i | 60.1*
O=C1NC(=O)/C(=C/c2ccc(-c3cc(C(=O)O)ccc3Cl)o2)S1 | -9.7%[11.6 µM] | 34.6% | -20.1% | 20µM* | / | 37.9*
O=C(COC(=O)c1ccc([N+](=O)[O-])o1)NCc1ccccc1 | -19.9% | / | -10.8% | ? | / | 13.5*
Cc1ccc(S(=O)(=O)c2cn(Cc3ccccc3)c3cc(N4CCCC4)c(F)cc3c2=O)cc1C | / | -7.3% | / | -0.2% | / | /
O=C1NC2c3c(I)sc(I)c3C(=O)C2O1 (centres undefined) | -9.6% | / | / | -14.0% | / | /
COC(=O)c1c(SC)nc2ccccc2c1OCc1ccccc1Cl | / | -7.5% | / | 6.5% | / | /
CCOc1cc(-c2ccc3c(c2)OCO3)cc(=[O+]CC)c2c(C)oc(C)c12 | / | / | / | 44.7µM* | / | ?
O=C(Cc1ccccc1)NC(c1ccco1)c1cc(Cl)c2cccnc2c1O (centres undefined) | / | / | / | / | / | 30.1*
Cc1c(N2C(=O)c3ccc(Br)cc3C2=O)c(=O)n(-c2ccccc2)n1C | -1.3% | -2.9% | -8.8% | 6.8% | -6.7% | /
CCC(=O)Nc1cccc(C2=NOC3(C2)C[C@@H](C(N)=O)N(C(=O)COc2ccc(Cl)cc2)C3)c1 (some centres undefined) | 0.5% | -1.0% | 0.8% | -18.5% | -12.3% | /
COc1ccc(/C=C(\C#N)C(=O)Nc2cccc3ncccc23)cc1OC | -3.9% | -4.4% | -0.9% | -7.0% | i | /
CCc1ccc(S(=O)(=O)NCc2nc3cccnc3n2Cc2ccccc2Cl)cc1 | / | -3.8% | / | -3.4% | / | /
Cc1cc(C(=O)Nc2sc(C)c(C)c2C#N)no1 | -1.9% | -2.8% | 4.3% | 0.1% | -8.5% | /
CC(C)(C)c1ccc(C(=O)N2CC(=O)Nc3ccc(F)cc3C2c2ccc(F)cc2)cc1 (centres undefined) | / | -14.0% | / | -3.5% | / | /
Cc1cccc(NC(=O)CCS(=O)(=O)c2cc(Br)cc3c2N(C(=O)C2CC2)CC3)c1 | / | 1.4% | / | 9.6% | / | /
CC(=O)Oc1ccc2c(c1OC(C)=O)OCC1(O)Cc3c(cc(OC(C)=O)c(OC(C)=O)c3OC(C)=O)C21 (centres undefined) | / | -4.4% | ? | / | -6.4% | /
N=C1/C(=C/c2ccc(-c3cccc(C(=O)O)c3)o2)C(=O)N=C2SC(CC(=O)N3CCOCC3)=NN12 | 22.4µM* | 7.5% | ? | 35.5µM* | / | 67.5*
COc1cc2c(cc1OC)C(COc1ccc3c(C)cc(=O)oc3c1)N(C(=O)c1ccccc1F)CC2 (centres undefined) | / | -9.7% | / | -6.2% | / | /
O=C(Nc1ccc2[nH]c(=O)[nH]c2c1)c1ccc([N+](=O)[O-])o1 | -8.2%[11.6 µM] | / | -25.1% | -23.9% | / | 42.6*
COc1cc(/C=C/c2nc3ccccc3c(=O)[nH]2)cc(Cl)c1O | -34.5% | -27.7% | 11.8% | ? | / | ?
COc1ccc2[nH]c(C)c(C(=O)CN(C)CC(OC)OC)c2c1 | / | / | / | 9.5% | / | /
COc1ccc(-c2csc(NC(=O)CSc3nc(C)cs3)n2)cc1 | -6.9% | / | / | 1.3% | / | /
Cc1cc(C(=O)NCc2ccco2)c2ccccc2n1 | -27.0% | -2.5% | -5.4% | -1.4% | i | /
Cc1ccc2oc(-c3cc(NC(=O)c4oc5ccccc5c4C)ccc3Cl)nc2c1 | / | -8.9% | / | -1.7% | / | /
SMILES | WRN inhibitor | BLM helicase inh | APEX1 inh | FEN1 inh-1 | RECQ1 inh | FEN1 inh-2
CN(C)c1ccc2nc3ccc(=O)cc-3sc2c1 | 56.2µM* | / | / | / | / | 42.6*
COc1ccccc1CNC(=O)COC(=O)c1ccc([N+](=O)[O-])o1 | 4.5%[11.6 µM] | / | ? | ? | / | 30.1*
CN(C1CCCCC1)S(=O)(=O)c1ccc(F)c(C(=O)Nc2ccc(C(F)(F)F)cc2)c1 | / | -11.5% | / | 1.1% | / | /
O=[N+]([O-])c1ccc(/C=N/Nc2nc(N3CCCCCC3)nc(N3CCCCCC3)n2)o1 | -15.4% | -18.4% | 7.6% | 35.5µM* | 0.4% | 37.9*
COc1cc(NC(=O)CCn2nc(C)c(S(=O)(=O)N3CCCCC3)c2C)cc(OC)c1OC | / | 2.2% | / | -0.1% | / | /
COc1cc(/C=C2/CC/C(=C/c3ccc(O)c(OC)c3)C2=O)ccc1O | -34.0% | -10.7% | 2.9% | ? | 11.8% | /
O=C(CSc1nc(-c2ccccc2)nc2ccc(F)cc12)Nc1ccc(C(=O)O)cc1 | -20.6%[57.1 µM] | -18.3% | -9.2% | ? | -2.0% | 60.1*
NC(=O)C1C(=O)c2ccccc2C1(C[N+](=O)[O-])c1ccccc1 (centres undefined) | 4.0%[11.6 µM] | / | / | 44.7µM* | / | 42.6*
Cc1cc(N)c2cc(NC(=O)/C=C/c3ccccc3Cl)ccc2n1 | 21.5%[11.6 µM] | 131.4% | 8.2% | ? | 63.9% | 75.7*
COc1ccccc1NC(=O)C(C)Sc1nnc2ccc3ccccc3n12 (centres undefined) | / | -0.2% | / | 20.3% | / | /
COc1ccc(OC)c2c1C(=O)c1ccccc1C2=O | ? | 0.8% | ? | ? | -12.3% | /
COc1ccc2c(c1)C(=O)CC2 | / | / | / | -4.0% | / | /
Cc1cc(N(C)C)cc(C)c1/C=C/c1ccnc2ccccc12 | / | / | / | -12.5% | / | /
Cc1cc2[nH]c3c(c[n+](C)c4ccccc34)c2cc1C | 23.8%[11.6 µM] | ? | 4.8% | ? | -9.9% | 3.79*
Cc1ccccc1NC(=O)CN1C(=O)N/C(=C\c2ccccc2OCc2ccc(C(=O)O)cc2)C1=O | -19.1%[11.6 µM] | -18.2% | ? | ? | / | 84.9*
CCC1=C[C@@H]2CN(C1)Cc1c([nH]c3ccccc13)[C@@](C(=O)OC)(c1cc3c(cc1OC)N(C)[C@@H]1[C@@](O)(C(=O)OC)[C@H](OC(C)=O)[C@]4(CC)C=CCN5CC[C@]31[C@@H]54)C2 | / | -4.9% | / | / | / | /
O=C(CCCCn1c(=O)c2ccccc2n(CC(=O)Nc2ccccc2)c1=O)NCc1ccccc1Cl | / | -3.9% | / | 7.4% | / | /
CCN1/C(=C/c2ccc3cc(C)ccc3[n+]2CC)Sc2ccccc21 | ? | 4.6% | -10.7% | ? | ? | 19*
CCN(CC)CCN1C(=O)c2cccc3cc(N)cc(c23)C1=O | 13.3%[11.6 µM] | 115.7% | ? | 50.1µM* | 14.6% | ?
CCCn1c(=O)c(C(=O)Nc2ncccc2O)c(O)c2ccccc21 | -7.9% | -6.5% | -13.5% | 7.1% | / | /
CCOC(=O)c1c(NC(=O)CN2C(=O)NC3(CCCCC3C)C2=O)sc(C)c1C (centres undefined) | -6.2% | -9.1% | -4.0% | 2.6% | -5.3% | /
O=C(COC(=O)c1ccc([N+](=O)[O-])s1)Nc1ccccc1 | -3.0%[57.1 µM] | -7.4% | ? | -18.5% | i | 21.3*
C/C(=N\Nc1ccc(C(=O)O)cc1)c1ccc(Cl)s1 | 2.4% | -1.8% | 39.6% | 6.1% | / | /
O=c1[nH]c(=S)[nH]c2c1C(c1ccc(Br)cc1)c1c([nH]c(=S)[nH]c1=O)O2 | 14.1µM* | -19.9% | 11.3% | 17.8µM* | / | 2.13*
Cn1nnnc1SCC(=O)NCc1ccco1 | -6.9% | -4.9% | 2.4% | -10.9% | -2.1% | /
NS(=O)(=O)c1ccc(CCNC(=O)COC(=O)c2ccc([N+](=O)[O-])o2)cc1 | -5.4% | / | -42.4% | ? | / | 10.7*

Bioassay records: PubChem, National Center for Advancing Translational Sciences (NCATS)
